Tested on: HFF
Assay: cell viability relative to DMSO control; higher = less cytotoxic
Conditions: 1 µM; 72 h
Experimental: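 Single-dose cytotoxicity screen of the MMV Pandemic Response Box at 1 uM on human foreskin fibroblasts (HFF), 72 h at 37 C. Viability measured by MTT (OD 550 nm) and normalised to the DMSO control (% survival).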

Row | Structure (SMILES) | cell viability [%]
1 | Cc1nc(N(C)C(=O)Cc2ccc(-c3ccccn3)cc2)sc1S(N)(=O)=O | 66.3
2 | C=C(C)n1c(=O)n(Cc2ccccc2C)c2ccccc21 | 63
3 | Fc1ccc2c(/C=C/c3cccnc3)c[nH]c2c1 | 63.2
4 | CN(C)CCCNC(=O)c1ccc(-c2cc(O)c3ncccc3c2)cc1 | 67.8
5 | Cc1cccc(C)c1C(=O)Nc1nc(-c2ccccn2)cc2ccccc12 | 74.7
6 | N=c1n(CCN2CCCCC2)c2ccccc2n1CC(O)COc1ccc(Cl)cc1Cl (centres undefined) | 81.4
7 | COC(=O)Nc1nc2c(C)cccc2[nH]1 | 69.3
8 | O=C(NN1C(=O)[C@@H]2[C@@H]3C=C[C@@H]([C@H]4C[C@@H]34)[C@@H]2C1=O)c1ccc(C(F)(F)F)cc1 | 71.8
9 | CC(C)N(c1cc(-c2ccccc2)sc1C(=O)O)C(=O)[C@H]1CC[C@H](C)CC1 | 67.5
10 | Cc1c(N)cccc1Cn1ccc(OCCc2cccs2)cc1=O | 60.5
11 | C/C(=N\NC(=O)C1CC1c1ccccc1)c1ccc(NC(=O)c2ccco2)cc1 (centres undefined) | 60
12 | Oc1cc(-c2cccc3ccccc23)[nH]n1 | 66.8
13 | O=C(O)/C=C/C=C/c1cccc(Oc2cc(Cl)cc(Cl)c2)c1 | 63.3
14 | O=C(O)CSc1cc(NS(=O)(=O)c2cccc3cccnc23)c2ccccc2c1O | 59.6
15 | CC(=N)N1CC[C@H](SC2=C(C(=O)O)N3C(=O)[C@@H]([C@@H](C)O)[C@H]3C2)C1 | 63.8
16 | CCCC1(C2CC2)c2cc(Cl)ccc2NC(=O)N1C (centres undefined) | 62.3
17 | CN(C)CC(=O)Nc1ccc2[nH]c(=O)c3ccccc3c2c1 | 59.3
18 | O=C(NC(=O)N1CCCc2ccccc21)c1ccc(Cl)cc1Cl | 70.2
19 | OC(Cn1cncn1)(Cn1cncn1)c1ccc(F)cc1F | 66.7
20 | OB1OCc2c1ccc(Cl)c2F | 68.5
21 | FC(F)(F)c1cc(C(F)(F)F)c2ccc3nc(-c4nnco4)cn3c2n1 | 67.3
22 | O=C(Nc1ncc(Cc2cccc3ccccc23)s1)C1CCCCC1 | 58.6
23 | CN1CCN(Cc2ccc(-c3cnc4[nH]cc(-c5ccc6[nH]ccc6c5)c4c3)cc2)CC1 | 75.3
24 | CCOc1ccc(/C=N/NC(=O)C2CC2c2ccc(C(C)(C)C)cc2)cc1OCC (centres undefined) | 57.3
25 | CC(C)(C)NC(=O)N[C@H](C(=O)N1C[C@H]2[C@@H]([C@H]1C(=O)NC(CC1CCC1)C(=O)C(N)=O)C2(C)C)C(C)(C)C (some centres undefined) | 63.4
26 | CN(O)C(=O)c1cc2c(CN3CCC[C@H]3C(N)=O)cn(Cc3ccc(F)cc3)c2cn1 | 64.1
27 | Cc1oncc1C(=O)Nc1ccc(C(F)(F)F)cc1 | 65.7
28 | O=C(O)c1cc(-c2ccccc2)nc2ccccc12 | 70.7
29 | CC(C)(C)c1cccc(-c2nc3cc(C(=N)N)ccc3[nH]2)c1O | 64.8

From the supplement of paper PMC10941209
